The supplement of paper PMC10849652
About 7,900 targets were measured; listed, in parts, are those with a hit and a random draw of the rest. About 0.6% of all pairs of compound and target were hits. A number with no mark means an inactive call.

Compound: Cc1ccc(NC(=O)c2ccc(CN3CC[C@H](N(C)C)C3)c(C(F)(F)F)c2)cc1Nc1nccc(-c2cncnc2)n1 [bafetinib]
Experiment: log2 fold change, soluble protein after heating vs DMSO (PISA); higher = thermal stabilisation; K562 cells, 10 uM, 30 min; active = over 0.2 and 3.5 SD of the protein, either way, in both replicates (recomputed)
Procedure, shortened: (§1)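 K562 cells at 2×10^6 cells/mL were treated for 30 min with 10 μM compound, and aliquots were heated for 3 min over 48°C-58°C before pooling. Extraction used PBS with 0.5% NP-40 at 4°C, and soluble protein was the supernatant after 21,000xg for 90 min, measured by TMTpro 16plex LC-MS/MS with channel sums equalised. Thermal stability values, relative to control samples and from duplicates, are log2 fold changes.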

UniProt P28300, sequence (P28300 whole entry, looked up): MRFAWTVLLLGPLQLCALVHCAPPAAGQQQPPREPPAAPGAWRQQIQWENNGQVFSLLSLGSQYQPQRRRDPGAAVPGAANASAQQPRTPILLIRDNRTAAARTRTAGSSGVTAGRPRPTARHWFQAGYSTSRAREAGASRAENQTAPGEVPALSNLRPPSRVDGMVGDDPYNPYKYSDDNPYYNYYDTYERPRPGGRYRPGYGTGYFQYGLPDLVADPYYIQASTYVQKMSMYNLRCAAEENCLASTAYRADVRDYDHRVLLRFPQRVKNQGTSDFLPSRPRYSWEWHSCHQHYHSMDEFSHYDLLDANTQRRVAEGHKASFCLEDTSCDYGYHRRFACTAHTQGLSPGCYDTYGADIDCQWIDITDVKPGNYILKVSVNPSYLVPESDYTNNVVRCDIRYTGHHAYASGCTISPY
UniProt P27816, sequence (P27816 whole entry, looked up): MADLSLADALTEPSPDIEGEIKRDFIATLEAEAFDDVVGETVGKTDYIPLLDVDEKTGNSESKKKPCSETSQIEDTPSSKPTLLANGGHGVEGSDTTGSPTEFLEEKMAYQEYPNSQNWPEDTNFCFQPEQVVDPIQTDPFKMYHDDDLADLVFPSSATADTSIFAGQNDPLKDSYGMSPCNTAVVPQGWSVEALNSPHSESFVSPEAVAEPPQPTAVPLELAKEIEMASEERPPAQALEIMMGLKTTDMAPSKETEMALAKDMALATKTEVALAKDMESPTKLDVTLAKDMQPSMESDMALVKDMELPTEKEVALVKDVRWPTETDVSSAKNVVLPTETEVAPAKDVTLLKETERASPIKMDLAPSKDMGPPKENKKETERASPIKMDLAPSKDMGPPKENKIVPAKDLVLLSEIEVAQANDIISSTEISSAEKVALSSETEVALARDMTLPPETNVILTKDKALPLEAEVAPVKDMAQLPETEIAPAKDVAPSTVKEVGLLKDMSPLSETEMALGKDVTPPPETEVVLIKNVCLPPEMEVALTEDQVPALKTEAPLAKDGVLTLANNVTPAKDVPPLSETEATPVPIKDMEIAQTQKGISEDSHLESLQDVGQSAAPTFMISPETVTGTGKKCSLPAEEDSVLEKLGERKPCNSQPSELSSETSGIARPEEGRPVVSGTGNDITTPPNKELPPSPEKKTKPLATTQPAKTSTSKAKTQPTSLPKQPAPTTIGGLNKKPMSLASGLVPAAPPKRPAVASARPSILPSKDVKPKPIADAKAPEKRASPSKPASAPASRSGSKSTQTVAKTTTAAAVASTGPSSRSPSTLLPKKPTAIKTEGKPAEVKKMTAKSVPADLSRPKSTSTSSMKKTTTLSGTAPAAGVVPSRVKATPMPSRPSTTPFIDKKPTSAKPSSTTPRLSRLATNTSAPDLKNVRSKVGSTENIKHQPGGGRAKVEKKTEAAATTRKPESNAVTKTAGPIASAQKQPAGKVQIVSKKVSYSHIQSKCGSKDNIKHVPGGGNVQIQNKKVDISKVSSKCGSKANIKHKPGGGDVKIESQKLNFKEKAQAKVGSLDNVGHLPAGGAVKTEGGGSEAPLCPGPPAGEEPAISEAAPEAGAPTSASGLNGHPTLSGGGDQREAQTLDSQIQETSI
UniProt Q9Y5V3, sequence (Q9Y5V3 whole entry, looked up): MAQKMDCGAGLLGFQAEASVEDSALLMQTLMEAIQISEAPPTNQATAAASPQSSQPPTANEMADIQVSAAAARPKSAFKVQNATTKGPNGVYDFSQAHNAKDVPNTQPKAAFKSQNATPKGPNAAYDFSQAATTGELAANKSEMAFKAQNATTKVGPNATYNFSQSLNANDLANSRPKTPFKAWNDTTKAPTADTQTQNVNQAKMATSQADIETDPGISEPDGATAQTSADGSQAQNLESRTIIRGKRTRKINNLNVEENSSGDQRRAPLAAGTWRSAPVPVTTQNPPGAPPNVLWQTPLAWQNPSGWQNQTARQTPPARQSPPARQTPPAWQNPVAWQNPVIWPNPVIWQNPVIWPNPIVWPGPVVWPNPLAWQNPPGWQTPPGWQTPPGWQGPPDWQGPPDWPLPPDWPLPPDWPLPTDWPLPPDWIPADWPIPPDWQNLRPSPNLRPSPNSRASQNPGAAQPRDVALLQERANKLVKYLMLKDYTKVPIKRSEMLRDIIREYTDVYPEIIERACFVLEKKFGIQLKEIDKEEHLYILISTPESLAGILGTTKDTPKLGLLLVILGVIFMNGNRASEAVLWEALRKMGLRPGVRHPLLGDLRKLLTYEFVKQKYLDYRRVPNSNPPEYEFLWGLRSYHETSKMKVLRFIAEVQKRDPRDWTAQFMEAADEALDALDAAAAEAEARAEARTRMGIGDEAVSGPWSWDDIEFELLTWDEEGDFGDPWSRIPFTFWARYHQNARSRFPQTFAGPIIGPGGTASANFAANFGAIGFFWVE
UniProt Q12906, sequence (Q12906 whole entry, looked up): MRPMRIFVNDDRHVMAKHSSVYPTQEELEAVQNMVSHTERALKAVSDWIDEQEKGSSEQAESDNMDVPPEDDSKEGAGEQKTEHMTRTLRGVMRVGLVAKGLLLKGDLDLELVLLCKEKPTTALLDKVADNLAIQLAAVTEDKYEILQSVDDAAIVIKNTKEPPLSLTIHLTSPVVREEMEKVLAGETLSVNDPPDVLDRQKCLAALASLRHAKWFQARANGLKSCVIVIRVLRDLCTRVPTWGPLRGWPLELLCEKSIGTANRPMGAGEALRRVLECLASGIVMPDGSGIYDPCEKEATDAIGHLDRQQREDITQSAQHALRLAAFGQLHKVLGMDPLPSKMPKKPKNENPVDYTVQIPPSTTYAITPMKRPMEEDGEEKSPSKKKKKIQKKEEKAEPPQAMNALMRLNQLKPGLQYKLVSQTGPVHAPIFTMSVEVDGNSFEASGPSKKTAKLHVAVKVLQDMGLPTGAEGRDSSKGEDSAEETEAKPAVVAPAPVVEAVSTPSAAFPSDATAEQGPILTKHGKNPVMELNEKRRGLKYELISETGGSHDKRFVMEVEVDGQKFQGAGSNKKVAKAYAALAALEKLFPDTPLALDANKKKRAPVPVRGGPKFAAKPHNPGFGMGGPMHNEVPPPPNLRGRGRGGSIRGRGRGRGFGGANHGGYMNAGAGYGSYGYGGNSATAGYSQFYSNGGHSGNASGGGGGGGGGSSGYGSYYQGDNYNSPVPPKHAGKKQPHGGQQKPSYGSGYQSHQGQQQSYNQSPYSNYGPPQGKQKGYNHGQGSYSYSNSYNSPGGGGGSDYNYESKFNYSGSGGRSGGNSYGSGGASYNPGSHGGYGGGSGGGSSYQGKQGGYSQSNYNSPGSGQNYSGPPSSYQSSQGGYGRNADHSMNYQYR
UniProt Q9NVC6, sequence (Q9NVC6 whole entry, looked up): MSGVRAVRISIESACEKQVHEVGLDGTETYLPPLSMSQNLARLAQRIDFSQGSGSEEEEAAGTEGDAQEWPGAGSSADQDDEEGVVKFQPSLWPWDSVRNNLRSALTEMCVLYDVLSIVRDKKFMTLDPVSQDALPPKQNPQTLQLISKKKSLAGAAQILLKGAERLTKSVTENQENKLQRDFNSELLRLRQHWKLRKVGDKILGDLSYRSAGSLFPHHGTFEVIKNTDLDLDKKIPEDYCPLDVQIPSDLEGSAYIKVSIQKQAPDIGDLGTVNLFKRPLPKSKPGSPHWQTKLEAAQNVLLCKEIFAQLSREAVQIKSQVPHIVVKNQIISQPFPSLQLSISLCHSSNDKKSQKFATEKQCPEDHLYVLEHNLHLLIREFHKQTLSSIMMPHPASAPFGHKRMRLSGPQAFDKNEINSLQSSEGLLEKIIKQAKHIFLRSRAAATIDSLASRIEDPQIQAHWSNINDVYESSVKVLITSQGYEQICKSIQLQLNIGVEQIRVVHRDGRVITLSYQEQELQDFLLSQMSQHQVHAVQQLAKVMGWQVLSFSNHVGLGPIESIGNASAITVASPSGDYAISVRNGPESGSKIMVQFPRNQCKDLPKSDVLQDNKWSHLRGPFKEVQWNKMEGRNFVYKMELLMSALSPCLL
UniProt P08514, sequence (P08514 whole entry, looked up): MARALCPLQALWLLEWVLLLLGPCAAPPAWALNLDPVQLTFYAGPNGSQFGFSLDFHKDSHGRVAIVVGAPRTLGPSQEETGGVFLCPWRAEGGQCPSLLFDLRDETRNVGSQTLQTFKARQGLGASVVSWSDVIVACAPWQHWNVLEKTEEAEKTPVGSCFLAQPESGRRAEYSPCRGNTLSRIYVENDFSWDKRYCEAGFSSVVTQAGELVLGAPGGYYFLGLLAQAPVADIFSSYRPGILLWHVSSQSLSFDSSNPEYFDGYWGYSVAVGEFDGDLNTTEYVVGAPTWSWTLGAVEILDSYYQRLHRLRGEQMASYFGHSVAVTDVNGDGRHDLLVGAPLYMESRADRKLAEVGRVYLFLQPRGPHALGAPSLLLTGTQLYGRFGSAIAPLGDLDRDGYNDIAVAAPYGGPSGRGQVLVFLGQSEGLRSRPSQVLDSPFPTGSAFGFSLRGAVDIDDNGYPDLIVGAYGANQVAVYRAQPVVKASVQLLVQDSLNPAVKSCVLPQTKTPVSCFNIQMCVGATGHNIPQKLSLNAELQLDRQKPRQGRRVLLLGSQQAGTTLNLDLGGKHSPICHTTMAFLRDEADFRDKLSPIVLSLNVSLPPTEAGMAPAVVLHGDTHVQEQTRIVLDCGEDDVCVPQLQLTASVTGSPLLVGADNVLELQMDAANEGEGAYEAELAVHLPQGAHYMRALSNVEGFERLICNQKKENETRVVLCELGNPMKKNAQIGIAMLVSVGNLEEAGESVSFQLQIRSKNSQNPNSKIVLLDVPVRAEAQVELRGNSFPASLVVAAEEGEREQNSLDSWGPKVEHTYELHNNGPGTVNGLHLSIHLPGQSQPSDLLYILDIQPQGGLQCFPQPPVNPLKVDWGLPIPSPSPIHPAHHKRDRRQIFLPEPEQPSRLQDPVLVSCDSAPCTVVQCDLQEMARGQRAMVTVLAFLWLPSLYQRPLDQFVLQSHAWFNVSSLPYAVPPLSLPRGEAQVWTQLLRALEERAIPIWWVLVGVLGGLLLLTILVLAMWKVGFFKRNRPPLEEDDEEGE
UniProt O15243, sequence (O15243 whole entry, looked up): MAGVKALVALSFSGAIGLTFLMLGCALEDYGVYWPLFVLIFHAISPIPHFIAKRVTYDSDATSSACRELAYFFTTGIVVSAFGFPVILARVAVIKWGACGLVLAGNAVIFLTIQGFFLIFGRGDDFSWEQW

Target | log2 fold change
MAP4K2 (UniProt Q12851) | -0.116
MARCHF3 (UniProt Q86UD3) | 0.109
LDLRAP1 (UniProt Q5SW96) | -0.011
MAP4 isoform 5 (UniProt P27816) | -0.028
IKZF1 isoform 2 (UniProt Q13422) | -0.217
LOX (UniProt P28300) | -0.734 (active)
MFAP3 (UniProt P55082) | -0.385
LRFN1 (UniProt Q9P244) | -0.017
ILF3 (UniProt Q12906) | 0.084
MAN2B2 (UniProt Q9Y2E5) | -0.302

Compound: Cc1cccc(CC(=O)N2CCc3c2ccc(-c2cn(C)c4ncnc(N)c24)c3F)n1
Experiment: as above
Procedure, shortened: as §1

Target | log2 fold change
ITGA2B (UniProt P08514) | 0.256
MAPK11 (UniProt Q15759) | -0.116
MAPK7 (UniProt Q13164) | 0.034
LRRFIP1 isoform 4 (UniProt Q32MZ4) | -0.046
KMT5A (UniProt Q9NQR1) | -0.218
IKZF1 (UniProt R9R4D9) | -0.164
MFSD12 isoform 3 (UniProt Q6NUT3) | 0.047
LEPROT (UniProt O15243) | 0.03
MED17 (UniProt Q9NVC6) | -0.033
KIZ (UniProt Q2M2Z5) | 0.268
IGFBP3 isoform 2 (UniProt P17936) | 0.043

Compound: Cc1cn(-c2cc(NC(=O)c3ccc(C)c(Nc4nccc(-c5cccnc5)n4)c3)cc(C(F)(F)F)c2)cn1 [nilotinib]
Experiment: as above
Procedure, shortened: as §1

Target | log2 fold change
ITGA2B (UniProt P08514) | -0.04
LUM (UniProt P51884) | 0.449
MAP4K2 (UniProt Q12851) | -0.187
LYN isoform 2 (UniProt P07948) | -0.001
MAPRE3 isoform 2 (UniProt Q9UPY8) | -0.539
MARCHF3 (UniProt Q86UD3) | 0.156
MAP3K20 isoform 2 (UniProt Q9NYL2) | 0.098
MAP4 isoform 5 (UniProt P27816) | -0.181
IKZF1 isoform 2 (UniProt Q13422) | 0.101
MAP4K4 isoform 6 (UniProt O95819) | 0.047
MAGED1 isoform 2 (UniProt Q9Y5V3) | -0.035
LOX (UniProt P28300) | -0.183
ILF3 (UniProt Q12906) | -0.065
MED17 (UniProt Q9NVC6) | 0.069
MAN2B2 (UniProt Q9Y2E5) | -0.171
MED29 (UniProt Q9NX70) | 0.017

Compound: Cc1nc(Nc2n[nH]c3c2CN(C(=O)N[C@H](CN(C)C)c2ccccc2)C3(C)C)c2sccc2n1
Experiment: as above
Procedure, shortened: as §1

Target | log2 fold change
ITGA2B (UniProt P08514) | -0.013
LUM (UniProt P51884) | 0.036
MAP4K2 (UniProt Q12851) | 0.024
LYN isoform 2 (UniProt P07948) | -0.418
MAPRE3 isoform 2 (UniProt Q9UPY8) | -0.355
MARCHF3 (UniProt Q86UD3) | 0.15
MAP3K20 isoform 2 (UniProt Q9NYL2) | 0.014
MAP4 isoform 5 (UniProt P27816) | 0.028
IKZF1 isoform 2 (UniProt Q13422) | -0.018
MAP4K4 isoform 6 (UniProt O95819) | -0.034
MAGED1 isoform 2 (UniProt Q9Y5V3) | -0.008
LOX (UniProt P28300) | 0.175
ILF3 (UniProt Q12906) | 0.167
MED17 (UniProt Q9NVC6) | 0.079
MAN2B2 (UniProt Q9Y2E5) | 0.057
MED29 (UniProt Q9NX70) | 0.027

Compound: Cc1nc(Nc2ncc(C(=O)Nc3c(C)cccc3Cl)s2)cc(N2CCN(CCO)CC2)n1 [dasatinib]
Experiment: as above
Procedure, shortened: as §1

Target | log2 fold change
ITGA2B (UniProt P08514) | 0.012
IGFBP6 (UniProt P24592) | -0.038
LUM (UniProt P51884) | 0.002
LIN52 (UniProt Q52LA3) | -0.049
LSR isoform 3 (UniProt Q86X29) | -0.074
LRRFIP1 isoform 4 (UniProt Q32MZ4) | -0.095
LRRCC1 (UniProt Q9C099) | 0.017
MAP2K5 (UniProt Q13163) | 0.063
MAP4K4 isoform 6 (UniProt O95819) | -0.001
MAGED1 isoform 2 (UniProt Q9Y5V3) | 0.057
MFAP3 (UniProt P55082) | -0.083
IKZF1 (UniProt R9R4D9) | -0.17
LRFN1 (UniProt Q9P244) | -0.129
MFSD12 isoform 3 (UniProt Q6NUT3) | -0.093
LEPROT (UniProt O15243) | 0.188
MED17 (UniProt Q9NVC6) | -0.152
MAN2B2 (UniProt Q9Y2E5) | 0.013
MED29 (UniProt Q9NX70) | 0.226
IGFBP3 isoform 2 (UniProt P17936) | -0.001
